In ChEMBL document CHEMBL1961873, “Compounds: GSK PKIS; Assays: Nanosyn kinase panel” (2012):

Legend:
[1] = biological target: T1, Ephrin type-B receptor 2 (Homo sapiens) (UniProt P29323); conditions: at 1 µM
T1 sequence (whole entry): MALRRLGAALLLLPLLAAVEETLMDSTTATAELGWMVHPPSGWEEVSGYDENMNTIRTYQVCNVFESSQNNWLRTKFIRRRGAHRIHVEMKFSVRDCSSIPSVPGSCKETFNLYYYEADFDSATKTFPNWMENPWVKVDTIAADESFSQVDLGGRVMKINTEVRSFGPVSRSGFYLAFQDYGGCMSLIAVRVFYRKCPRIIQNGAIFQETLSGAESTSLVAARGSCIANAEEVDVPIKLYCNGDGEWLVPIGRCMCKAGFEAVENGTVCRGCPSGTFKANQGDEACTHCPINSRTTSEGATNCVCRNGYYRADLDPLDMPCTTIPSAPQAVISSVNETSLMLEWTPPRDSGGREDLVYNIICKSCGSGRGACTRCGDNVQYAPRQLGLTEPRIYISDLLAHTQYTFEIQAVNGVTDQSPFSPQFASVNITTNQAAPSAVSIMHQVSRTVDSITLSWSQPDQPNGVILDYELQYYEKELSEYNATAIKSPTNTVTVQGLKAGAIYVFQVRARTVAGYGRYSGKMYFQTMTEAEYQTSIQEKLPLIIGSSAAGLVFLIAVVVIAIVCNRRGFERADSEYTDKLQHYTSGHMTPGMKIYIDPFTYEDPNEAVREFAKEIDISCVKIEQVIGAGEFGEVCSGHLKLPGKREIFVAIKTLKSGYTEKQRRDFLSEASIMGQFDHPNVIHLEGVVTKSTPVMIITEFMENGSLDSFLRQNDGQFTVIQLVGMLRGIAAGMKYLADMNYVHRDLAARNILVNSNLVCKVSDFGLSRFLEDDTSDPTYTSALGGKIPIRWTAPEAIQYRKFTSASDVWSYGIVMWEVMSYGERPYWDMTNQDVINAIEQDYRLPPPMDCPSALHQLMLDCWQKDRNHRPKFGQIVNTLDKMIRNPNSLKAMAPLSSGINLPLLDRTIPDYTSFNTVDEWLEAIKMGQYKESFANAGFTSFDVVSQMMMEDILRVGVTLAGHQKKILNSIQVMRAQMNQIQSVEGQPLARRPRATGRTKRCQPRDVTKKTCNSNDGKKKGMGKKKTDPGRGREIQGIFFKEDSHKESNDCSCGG

[2] = biological target: T2, Ephrin type-B receptor 3 (Homo sapiens) (UniProt P54753); conditions: at 0.1 µM
T2 sequence (whole entry): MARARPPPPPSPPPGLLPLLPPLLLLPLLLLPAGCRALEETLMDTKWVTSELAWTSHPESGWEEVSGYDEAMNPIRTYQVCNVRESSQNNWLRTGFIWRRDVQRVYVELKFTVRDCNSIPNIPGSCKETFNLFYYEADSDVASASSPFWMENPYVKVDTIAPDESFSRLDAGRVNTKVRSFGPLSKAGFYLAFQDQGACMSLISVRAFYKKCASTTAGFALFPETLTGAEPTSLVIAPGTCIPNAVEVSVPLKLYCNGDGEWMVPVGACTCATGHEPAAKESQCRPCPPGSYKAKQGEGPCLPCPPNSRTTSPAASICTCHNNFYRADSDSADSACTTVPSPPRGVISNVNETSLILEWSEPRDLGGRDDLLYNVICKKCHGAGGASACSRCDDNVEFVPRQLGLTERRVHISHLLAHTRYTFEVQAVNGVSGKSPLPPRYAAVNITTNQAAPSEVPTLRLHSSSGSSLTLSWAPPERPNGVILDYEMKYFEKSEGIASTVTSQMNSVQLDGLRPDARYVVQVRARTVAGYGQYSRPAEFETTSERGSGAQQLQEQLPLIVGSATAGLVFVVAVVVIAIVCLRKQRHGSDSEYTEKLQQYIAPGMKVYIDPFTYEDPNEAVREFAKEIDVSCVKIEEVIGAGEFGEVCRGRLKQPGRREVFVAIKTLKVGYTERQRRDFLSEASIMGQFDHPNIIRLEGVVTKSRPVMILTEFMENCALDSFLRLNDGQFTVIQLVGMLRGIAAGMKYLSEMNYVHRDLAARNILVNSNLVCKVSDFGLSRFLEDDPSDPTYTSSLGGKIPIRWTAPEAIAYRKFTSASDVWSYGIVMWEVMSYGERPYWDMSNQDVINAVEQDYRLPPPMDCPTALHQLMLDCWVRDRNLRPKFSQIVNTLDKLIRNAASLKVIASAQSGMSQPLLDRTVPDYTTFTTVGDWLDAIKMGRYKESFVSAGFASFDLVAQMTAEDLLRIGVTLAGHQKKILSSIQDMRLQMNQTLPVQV

[3] = biological target: T2, Ephrin type-B receptor 3 (Homo sapiens); conditions: at 1 µM
[4] = biological target: T3, Ephrin type-B receptor 4 (Homo sapiens) (UniProt P54760); conditions: at 0.1 µM
T3 sequence (whole entry): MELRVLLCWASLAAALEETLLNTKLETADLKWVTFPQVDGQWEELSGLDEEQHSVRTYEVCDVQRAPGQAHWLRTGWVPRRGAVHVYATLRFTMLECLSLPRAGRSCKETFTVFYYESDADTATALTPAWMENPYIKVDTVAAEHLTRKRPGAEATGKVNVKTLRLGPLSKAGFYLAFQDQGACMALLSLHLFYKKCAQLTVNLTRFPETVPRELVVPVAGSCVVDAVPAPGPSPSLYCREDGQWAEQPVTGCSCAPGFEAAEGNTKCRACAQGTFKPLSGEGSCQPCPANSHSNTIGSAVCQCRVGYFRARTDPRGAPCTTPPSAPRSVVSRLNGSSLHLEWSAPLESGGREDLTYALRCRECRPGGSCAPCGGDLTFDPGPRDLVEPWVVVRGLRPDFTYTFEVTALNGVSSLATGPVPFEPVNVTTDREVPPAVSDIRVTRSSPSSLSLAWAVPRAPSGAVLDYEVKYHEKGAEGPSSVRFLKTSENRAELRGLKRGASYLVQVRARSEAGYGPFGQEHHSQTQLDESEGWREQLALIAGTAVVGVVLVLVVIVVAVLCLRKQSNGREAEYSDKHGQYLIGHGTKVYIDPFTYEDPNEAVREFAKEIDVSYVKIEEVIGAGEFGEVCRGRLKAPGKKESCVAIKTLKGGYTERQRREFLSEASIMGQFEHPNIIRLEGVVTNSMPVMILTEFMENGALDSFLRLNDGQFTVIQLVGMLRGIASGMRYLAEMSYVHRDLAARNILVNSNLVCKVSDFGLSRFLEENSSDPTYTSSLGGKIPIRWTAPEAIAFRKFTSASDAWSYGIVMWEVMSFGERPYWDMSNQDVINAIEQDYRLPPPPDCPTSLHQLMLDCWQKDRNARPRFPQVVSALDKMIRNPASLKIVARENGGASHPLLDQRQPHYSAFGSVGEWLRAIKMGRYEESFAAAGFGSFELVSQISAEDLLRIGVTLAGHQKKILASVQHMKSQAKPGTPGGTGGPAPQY

[5] = biological target: T3, Ephrin type-B receptor 4 (Homo sapiens); conditions: at 1 µM
[6] = biological target: Receptor tyrosine-protein kinase erbB-2 (Homo sapiens) (UniProt P04626); conditions: at 0.1 µM
[7] = biological target: Receptor tyrosine-protein kinase erbB-2 (Homo sapiens) (UniProt P04626); conditions: at 1 µM
[8] = biological target: Receptor tyrosine-protein kinase erbB-4 (Homo sapiens) (UniProt Q15303); conditions: at 0.1 µM
[9] = biological target: Receptor tyrosine-protein kinase erbB-4 (Homo sapiens) (UniProt Q15303); conditions: at 1 µM
[10] = biological target: Tyrosine-protein kinase Fer (Homo sapiens) (UniProt P16591); conditions: at 0.1 µM
[11] = biological target: Tyrosine-protein kinase Fer (Homo sapiens) (UniProt P16591); conditions: at 1 µM
[12] = biological target: Tyrosine-protein kinase Fes/Fps (Homo sapiens) (UniProt P07332); conditions: at 0.1 µM
[13] = biological target: Tyrosine-protein kinase Fes/Fps (Homo sapiens) (UniProt P07332); conditions: at 1 µM
[14] = biological target: Fibroblast growth factor receptor 1 (Homo sapiens) (UniProt P11362); conditions: at 0.1 µM
[15] = biological target: Fibroblast growth factor receptor 1 (Homo sapiens) (UniProt P11362); conditions: at 1 µM
[16] = biological target: Fibroblast growth factor receptor 2 (Homo sapiens) (UniProt P21802); conditions: at 0.1 µM
[17] = biological target: Fibroblast growth factor receptor 2 (Homo sapiens) (UniProt P21802); conditions: at 1 µM
[18] = biological target: Fibroblast growth factor receptor 3 (Homo sapiens) (UniProt P22607); conditions: at 0.1 µM
[19] = biological target: Fibroblast growth factor receptor 3 (Homo sapiens) (UniProt P22607); conditions: at 1 µM
[20] = biological target: Fibroblast growth factor receptor 4 (Homo sapiens) (UniProt P22455); conditions: at 0.1 µM;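 further: values are mean percent inhibition of FGFR4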

Fibroblast growth factor receptor 3 (Homo sapiens), sequence (P22607 23-806 limits assumed): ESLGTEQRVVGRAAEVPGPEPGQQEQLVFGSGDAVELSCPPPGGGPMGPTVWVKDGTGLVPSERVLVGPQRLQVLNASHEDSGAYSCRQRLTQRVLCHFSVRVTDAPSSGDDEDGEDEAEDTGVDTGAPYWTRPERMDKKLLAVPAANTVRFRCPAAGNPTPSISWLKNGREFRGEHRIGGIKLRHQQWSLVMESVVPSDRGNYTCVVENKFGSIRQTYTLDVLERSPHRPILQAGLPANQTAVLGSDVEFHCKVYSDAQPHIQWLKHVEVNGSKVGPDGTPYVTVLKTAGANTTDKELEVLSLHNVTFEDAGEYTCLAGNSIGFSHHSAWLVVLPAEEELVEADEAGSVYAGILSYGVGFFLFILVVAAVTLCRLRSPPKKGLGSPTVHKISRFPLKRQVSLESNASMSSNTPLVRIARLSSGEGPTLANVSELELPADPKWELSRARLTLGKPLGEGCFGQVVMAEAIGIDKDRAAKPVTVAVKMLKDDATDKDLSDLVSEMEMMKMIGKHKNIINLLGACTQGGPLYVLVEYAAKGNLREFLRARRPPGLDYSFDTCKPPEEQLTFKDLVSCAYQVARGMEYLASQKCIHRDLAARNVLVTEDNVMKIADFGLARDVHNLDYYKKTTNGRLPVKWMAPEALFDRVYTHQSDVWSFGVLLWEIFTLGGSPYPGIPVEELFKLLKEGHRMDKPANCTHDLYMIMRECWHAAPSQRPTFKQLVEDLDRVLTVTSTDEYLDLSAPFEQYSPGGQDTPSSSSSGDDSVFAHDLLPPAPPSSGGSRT
Fibroblast growth factor receptor 1 (Homo sapiens), sequence (P11362 22-822 limits assumed): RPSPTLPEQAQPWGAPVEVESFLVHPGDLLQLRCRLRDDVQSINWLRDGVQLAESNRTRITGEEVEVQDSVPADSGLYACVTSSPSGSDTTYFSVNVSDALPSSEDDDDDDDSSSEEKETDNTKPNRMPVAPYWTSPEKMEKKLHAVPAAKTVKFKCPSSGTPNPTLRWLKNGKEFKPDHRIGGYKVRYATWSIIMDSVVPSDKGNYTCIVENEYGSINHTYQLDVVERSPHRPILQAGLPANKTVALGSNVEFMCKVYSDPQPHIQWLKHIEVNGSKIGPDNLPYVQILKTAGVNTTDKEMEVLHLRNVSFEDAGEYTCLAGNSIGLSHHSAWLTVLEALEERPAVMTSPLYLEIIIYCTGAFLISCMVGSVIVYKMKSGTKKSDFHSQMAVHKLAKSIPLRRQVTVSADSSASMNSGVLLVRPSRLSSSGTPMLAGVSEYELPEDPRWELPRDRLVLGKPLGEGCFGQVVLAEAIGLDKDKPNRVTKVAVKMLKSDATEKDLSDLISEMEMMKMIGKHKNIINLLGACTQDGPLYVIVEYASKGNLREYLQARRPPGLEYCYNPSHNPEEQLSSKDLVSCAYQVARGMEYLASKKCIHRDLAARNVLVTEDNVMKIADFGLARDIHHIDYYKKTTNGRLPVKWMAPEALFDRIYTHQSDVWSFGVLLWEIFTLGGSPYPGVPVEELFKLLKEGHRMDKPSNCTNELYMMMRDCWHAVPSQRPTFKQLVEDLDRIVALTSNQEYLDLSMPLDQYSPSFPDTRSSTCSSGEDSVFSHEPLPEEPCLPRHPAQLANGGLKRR
Tyrosine-protein kinase Fes/Fps (Homo sapiens), sequence (P07332 whole entry): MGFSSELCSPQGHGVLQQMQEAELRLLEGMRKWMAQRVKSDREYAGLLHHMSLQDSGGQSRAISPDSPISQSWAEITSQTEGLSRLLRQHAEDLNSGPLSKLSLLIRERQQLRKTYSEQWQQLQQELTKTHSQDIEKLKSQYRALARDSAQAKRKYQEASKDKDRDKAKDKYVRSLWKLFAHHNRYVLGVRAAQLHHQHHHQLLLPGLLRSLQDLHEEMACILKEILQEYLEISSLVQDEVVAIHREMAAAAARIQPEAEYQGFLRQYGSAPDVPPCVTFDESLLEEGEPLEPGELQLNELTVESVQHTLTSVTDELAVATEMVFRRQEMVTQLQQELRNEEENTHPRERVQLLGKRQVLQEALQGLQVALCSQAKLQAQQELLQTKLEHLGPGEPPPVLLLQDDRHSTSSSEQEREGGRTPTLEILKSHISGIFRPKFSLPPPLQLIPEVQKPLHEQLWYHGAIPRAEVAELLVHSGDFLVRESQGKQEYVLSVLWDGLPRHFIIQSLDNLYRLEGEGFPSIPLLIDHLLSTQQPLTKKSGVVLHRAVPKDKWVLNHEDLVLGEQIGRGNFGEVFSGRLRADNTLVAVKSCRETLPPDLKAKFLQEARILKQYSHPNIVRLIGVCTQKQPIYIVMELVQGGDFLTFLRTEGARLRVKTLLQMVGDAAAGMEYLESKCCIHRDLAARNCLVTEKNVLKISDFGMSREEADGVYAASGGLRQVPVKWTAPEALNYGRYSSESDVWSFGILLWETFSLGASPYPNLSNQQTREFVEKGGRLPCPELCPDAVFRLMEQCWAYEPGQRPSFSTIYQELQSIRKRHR
Fibroblast growth factor receptor 2 (Homo sapiens), sequence (P21802 22-821 limits assumed): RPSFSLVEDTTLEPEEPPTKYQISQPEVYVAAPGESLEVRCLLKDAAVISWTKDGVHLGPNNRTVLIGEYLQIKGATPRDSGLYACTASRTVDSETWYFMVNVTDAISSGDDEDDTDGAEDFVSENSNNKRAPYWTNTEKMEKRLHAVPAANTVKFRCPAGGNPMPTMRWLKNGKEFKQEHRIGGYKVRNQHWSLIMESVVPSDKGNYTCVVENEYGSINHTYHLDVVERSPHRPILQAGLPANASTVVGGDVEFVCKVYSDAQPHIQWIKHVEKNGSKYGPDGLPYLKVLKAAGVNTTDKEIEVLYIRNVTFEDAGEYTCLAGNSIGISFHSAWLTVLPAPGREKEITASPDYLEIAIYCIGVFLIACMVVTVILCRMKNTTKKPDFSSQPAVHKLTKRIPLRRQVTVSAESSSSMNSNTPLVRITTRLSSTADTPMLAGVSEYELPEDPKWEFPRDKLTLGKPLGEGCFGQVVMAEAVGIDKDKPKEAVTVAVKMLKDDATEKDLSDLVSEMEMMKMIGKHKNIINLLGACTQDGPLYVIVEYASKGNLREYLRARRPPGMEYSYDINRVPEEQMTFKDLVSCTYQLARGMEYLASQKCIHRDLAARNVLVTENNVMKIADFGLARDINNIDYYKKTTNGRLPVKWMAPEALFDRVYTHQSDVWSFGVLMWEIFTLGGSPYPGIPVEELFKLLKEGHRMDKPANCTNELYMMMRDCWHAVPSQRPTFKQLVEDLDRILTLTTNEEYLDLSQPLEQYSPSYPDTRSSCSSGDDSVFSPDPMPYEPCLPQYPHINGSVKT
Receptor tyrosine-protein kinase erbB-2 (Homo sapiens), sequence (P04626 whole entry): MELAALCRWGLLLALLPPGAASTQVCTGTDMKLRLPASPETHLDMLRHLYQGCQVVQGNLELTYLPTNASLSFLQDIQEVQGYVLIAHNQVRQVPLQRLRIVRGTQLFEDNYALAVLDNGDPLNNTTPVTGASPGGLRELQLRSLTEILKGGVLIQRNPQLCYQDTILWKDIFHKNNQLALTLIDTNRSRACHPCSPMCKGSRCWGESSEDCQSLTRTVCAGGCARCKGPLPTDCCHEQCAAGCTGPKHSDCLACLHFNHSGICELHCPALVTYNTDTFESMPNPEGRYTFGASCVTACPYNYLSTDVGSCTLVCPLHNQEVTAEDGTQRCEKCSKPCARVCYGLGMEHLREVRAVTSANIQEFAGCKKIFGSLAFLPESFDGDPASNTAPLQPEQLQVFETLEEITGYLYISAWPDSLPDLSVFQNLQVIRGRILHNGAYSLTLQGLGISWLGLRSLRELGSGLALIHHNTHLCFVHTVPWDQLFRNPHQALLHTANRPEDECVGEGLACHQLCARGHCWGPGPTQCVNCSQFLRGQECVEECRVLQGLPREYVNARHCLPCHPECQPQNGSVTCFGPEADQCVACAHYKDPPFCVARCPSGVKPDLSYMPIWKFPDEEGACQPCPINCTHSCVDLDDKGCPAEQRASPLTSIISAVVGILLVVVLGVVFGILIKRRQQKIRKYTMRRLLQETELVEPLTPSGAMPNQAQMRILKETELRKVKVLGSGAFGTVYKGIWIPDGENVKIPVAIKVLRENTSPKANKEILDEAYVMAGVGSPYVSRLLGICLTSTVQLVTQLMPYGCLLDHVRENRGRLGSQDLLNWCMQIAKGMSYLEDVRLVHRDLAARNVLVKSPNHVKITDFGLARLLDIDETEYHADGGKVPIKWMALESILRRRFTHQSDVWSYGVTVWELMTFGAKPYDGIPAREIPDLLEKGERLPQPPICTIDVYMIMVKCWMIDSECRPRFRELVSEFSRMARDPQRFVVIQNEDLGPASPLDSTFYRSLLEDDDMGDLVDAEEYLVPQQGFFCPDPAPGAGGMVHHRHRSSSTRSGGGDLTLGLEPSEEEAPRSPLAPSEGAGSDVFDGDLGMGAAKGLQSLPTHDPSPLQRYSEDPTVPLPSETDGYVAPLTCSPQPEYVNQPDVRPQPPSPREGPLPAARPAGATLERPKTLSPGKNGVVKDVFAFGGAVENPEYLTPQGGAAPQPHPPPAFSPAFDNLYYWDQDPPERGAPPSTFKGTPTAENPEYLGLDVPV

SMILES	inhibition [1] [%]	inhibition [2] [%]	inhibition [3] [%]	inhibition [4] [%]	inhibition [5] [%]	inhibition [6] [%]	inhibition [7] [%]	inhibition [8] [%]	inhibition [9] [%]	inhibition [10] [%]	inhibition [11] [%]	inhibition [12] [%]	inhibition [13] [%]	inhibition [14] [%]	inhibition [15] [%]	inhibition [16] [%]	inhibition [17] [%]	inhibition [18] [%]	inhibition [19] [%]	inhibition [20] [%]
CCS(=O)(=O)c1ccc(OC)c(Nc2ncc(-c3cccc(C(C)=O)c3)o2)c1	21.8	3.26	5.98	1.8	6.82	2.14	6.11	7.58	11.1	1.02	3.06	1.69	2.72	4.89	12.9	17.2	52.6	20	60	1.41
CS(=O)(=O)Nc1ccc(-c2ccc3c(NC(=O)C4CC4)n[nH]c3c2)cc1	11.6	4.92	4.97	2.13	4.33	-0.58	-2.83	-5.65	9.99	9.81	11.5	2.68	4.38	6.04	6.36	3.37	8.17	6.11	5.97	-2.39
Cn1c(-c2nonc2N)nc2cnccc21	3.92	3.54	4.62	2.84	2	4.78	3.42	14.9	17.3	3.92	6.7	2.6	3.53	4.78	2.36	2.83	1.91	5.11	1.94	-0.24
O=C1Nc2ccccc2/C1=C1\CCc2cc(O)ccc21	9.85	7.65	3.73	1.66	2.84	0.88	-3.46	8.95	13.7	7	22.1	4.19	6.81	8.16	23.5	9.87	31.3	10.3	30.9	-1.94
OCCCNc1nccc(-c2c(-c3ccc(F)cc3)nn3cc(C(F)(F)F)ccc23)n1	28.2	4.77	1.45	1.6	7.56	0.24	-0.41	8.07	14.4	1.98	2.56	1.95	2.62	6	6.47	0.64	3.29	2.01	1.53	1.17
CNC(=O)c1cncc(/C=C/c2ccccc2C)c1	19.7	5.82	4.91	1.77	9.19	2.44	6.67	13.2	14.8	4.15	4.88	2.38	1.6	4.11	3.14	2.42	4.95	6.04	4.39	0.55
COc1cccc(-n2ncc3c(N/N=C/c4ccc(C(=O)NCCN(C)C)cc4)ncnc32)c1	46.4	5.98	7.32	6.37	30.5	0.77	10.5	23.2	49.9	3.03	1.12	1.87	3.63	4.74	9.7	5.08	10.7	6.47	9.95	0.01
